# Data taken from the supplement of paper PMC10646978.
# ± gives the standard deviation.
# Columns and labels:
# Conditions in all cases: modulator concentration 10 µM
# [1] = system: RAW-Dual (murine macrophage reporter line); assay: NF-kB reporter (SEAP) activity fold change vs agonist alone; higher = enhanced NF-kB activity
# Method in brief: (§1)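 Compound reached 10 μM final in each well by pin transfer, onto RAW-Dual murine macrophage reporter cells seeded at 50 000 per well in 384-well plates. After 1 hour at 37 °C, the cells were stimulated overnight with a PRR agonist. SEAP in the supernatant was read with QUANTI-Blue at 620 nm absorbance for NF-κB, and Lucia luciferase was read with QUANTI-Luc luminescence for IRF. Each signal was turned into fold change against the mean agonist-only control on the same plate, and two replicate plates were averaged with propagated errors.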
# [2] = system: RAW-Dual (murine macrophage reporter line); assay: IRF reporter (Lucia luciferase) activity fold change vs agonist alone; higher = enhanced IRF activity
# Method in brief: as §1
# [3] = system: RAW-Dual (murine macrophage reporter line); assay: viability score (confluency relative to resting cells, overnight) (fraction); higher = more viable, active = viable (0.7 or more)
# Method in brief: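 Overnight exposure to 10 μM final compound was carried out on RAW-Dual macrophages in 384-well plates. IncuCyte software generated two confluency masks over all wells imaged with IncuCyte. The viability score gives confluency in relation to resting cells. A compound met the cutoff if each mask exceeded 70% of resting cells.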
# [4] = agonist: CpG ODN 1826 0.5 ug/mL
SMILES,"NF-kB reporter [1, 4]",NF-kB reporter ([1]; agonist: LPS 0.1 ug/mL),NF-kB reporter ([1]; agonist: MPLA […]),IRF reporter ([2]; agonist: 3'3'-cGAMP 10 ug/mL),IRF reporter ([2]; agonist: LPS 0.1 ug/mL),IRF reporter ([2]; agonist: MPLA […]),viability score [3]
COc1ccc(CNCc2ccc3ccccc3c2)cc1OC,0.722 ± 0.064,1 ± 0.07,0.943 ± 0.05,0.784 ± 0.035,1.04 ± 0.059,0.961 ± 0.2,0.999 (active)
Cc1cnc2c(c1NCCCO)c(=O)n(C)c(=O)n2C,1.1 ± 0.1,1.01 ± 0.088,1.02 ± 0.027,0.881 ± 0.04,0.947 ± 0.11,0.887 ± 0.21,0.995 (active)
CC(C)c1ccc(N(CC(=O)NCCSCc2ccc(Cl)cc2)S(C)(=O)=O)cc1,0.597 ± 0.058,0.909 ± 0.076,0.918 ± 0.08,0.588 ± 0.04,1.14 ± 0.066,1.07 ± 0.13,1.01 (active)
CNC(=NC#N)NCCSCc1nc[nH]c1C,0.952 ± 0.073,0.94 ± 0.11,1.03 ± 0.16,1.01 ± 0.032,1.21 ± 0.14,1.36 ± 0.16,1.03 (active)
CN1C(CC(=O)c2ccccc2)CCCC1CC(O)c1ccccc1.Cl (configuration not stated),0.601 ± 0.16,1.01 ± 0.097,0.964 ± 0.083,0.815 ± 0.041,0.996 ± 0.21,1.03 ± 0.15,0.988 (active)
O=C(CSc1nc(-c2ccccc2)c(-c2ccccc2)o1)N1CCOCC1,1.03 ± 0.081,1.02 ± 0.079,0.903 ± 0.054,0.954 ± 0.045,1.31 ± 0.11,1.2 ± 0.12,0.996 (active)
CCN(CC)c1ccc(C2Nc3ccccc3-c3nnc(SC)nc3O2)c(OC)c1 (configuration not stated),0.889 ± 0.07,0.986 ± 0.066,0.985 ± 0.059,0.954 ± 0.024,1.39 ± 0.24,0.87 ± 0.076,1.01 (active)
CN1CCN(CC(O)Cn2c3ccccc3c3ccccc32)CC1.O=C(O)C(=O)O (configuration not stated),0.964 ± 0.074,0.946 ± 0.1,0.983 ± 0.093,0.609 ± 0.02,1.39 ± 0.19,1.45 ± 0.23,1.01 (active)
O=S(=O)(NCCOCc1ccccc1)c1ccccc1,1.13 ± 0.093,1.05 ± 0.076,1.04 ± 0.14,1.02 ± 0.068,1.19 ± 0.18,1.27 ± 0.21,0.966 (active)
Cc1ccc(C2C=C(c3ccccc3)Nc3ncnn32)cc1 (configuration not stated),0.956 ± 0.089,1.07 ± 0.12,0.893 ± 0.064,1.1 ± 0.056,1.13 ± 0.11,1.23 ± 0.35,0.982 (active)
Cl.O=C1c2cccc3c2C(CCC3)CN1C1CN2CCC1CC2 (configuration not stated),0.77 ± 0.21,0.704 ± 0.044,0.825 ± 0.058,0.557 ± 0.035,0.718 ± 0.086,0.924 ± 0.14,0.987 (active)
Cc1ccc(-c2cc(C(F)(F)F)n3nc(C(=O)NCCCN4CCOCC4)cc3n2)cc1,0.995 ± 0.083,1.06 ± 0.098,0.983 ± 0.082,0.968 ± 0.024,1.31 ± 0.22,1.13 ± 0.22,1.01 (active)
CC1Cc2ccccc2N1C(=O)c1cc2n(n1)CCCO2 (configuration not stated),0.962 ± 0.076,0.949 ± 0.06,1.09 ± 0.12,0.903 ± 0.054,1.39 ± 0.082,1.44 ± 0.15,0.985 (active)
CN1c2ccccc2-c2ccccc2C12C=Cc1cc([N+](=O)[O-])ccc1O2 (configuration not stated),0.385 ± 0.021,0.916 ± 0.1,0.879 ± 0.07,1.09 ± 0.07,1.27 ± 0.2,1.1 ± 0.12,0.999 (active)
CC(=O)Oc1cc2c(s1)CCN(C(C(=O)C1CC1)c1ccccc1F)C2 (configuration not stated),0.988 ± 0.15,1.2 ± 0.36,0.844 ± 0.05,0.919 ± 0.035,1.28 ± 0.31,1.1 ± 0.18,0.985 (active)
COc1cc2c(cc1OC)C1Cc3ccc(OC)c(OC)c3CN1CC2 (configuration not stated),0.932 ± 0.24,0.87 ± 0.044,0.949 ± 0.067,0.871 ± 0.052,1.09 ± 0.14,1.15 ± 0.17,1 (active)
CC12CC3CC(C)(C1)CC(N)(C3)C2 [Prestw-978],0.916 ± 0.073,0.95 ± 0.092,0.996 ± 0.095,1.26 ± 0.045,0.925 ± 0.078,0.844 ± 0.17,0.979 (active)
CCOc1ccccc1O[C@H](c1ccccc1)[C@H]1CNCCO1.CS(=O)(=O)O,0.873 ± 0.095,0.979 ± 0.061,1.03 ± 0.055,0.82 ± 0.045,0.905 ± 0.15,0.897 ± 0.074,0.99 (active)

SMILES,"NF-kB reporter [1, 4]",NF-kB reporter ([1]; agonist: LPS 0.1 ug/mL),NF-kB reporter ([1]; agonist: MPLA […]),IRF reporter ([2]; agonist: 3'3'-cGAMP 10 ug/mL),IRF reporter ([2]; agonist: LPS 0.1 ug/mL),IRF reporter ([2]; agonist: MPLA […]),viability score [3]
O=[N+]([O-])c1cc(C(F)(F)F)ccc1N1CCN(CC=Cc2ccccc2)CC1,0.915 ± 0.078,1.07 ± 0.099,0.985 ± 0.071,0.976 ± 0.036,1.47 ± 0.24,1.14 ± 0.12,1.01 (active)
COC(=O)CSc1ccc2nnc(-c3ccc(F)cc3)n2n1,1.12 ± 0.088,1.1 ± 0.057,1.06 ± 0.023,0.71 ± 0.05,0.719 ± 0.042,0.803 ± 0.069,1 (active)
C(#Cc1ccc(C=Nc2nccs2)cc1)c1ccccc1,0.714 ± 0.18,0.935 ± 0.17,0.892 ± 0.1,0.176 ± 0.029,1.09 ± 0.16,1.15 ± 0.17,0.997 (active)
CCOc1ccccc1OCCCCOc1cccc(C)c1,0.871 ± 0.064,0.936 ± 0.071,0.995 ± 0.028,0.996 ± 0.12,0.878 ± 0.13,0.96 ± 0.29,0.998 (active)
Cc1cccc(OCCCOc2cccc3cccnc23)c1C,0.735 ± 0.068,0.895 ± 0.055,1.07 ± 0.1,0.974 ± 0.053,1.44 ± 0.083,1.7 ± 0.22,0.978 (active)
CN(C(=NS(=O)(=O)c1ccccc1)c1ccccc1)c1ccc(O)cc1,1.05 ± 0.19,1.39 ± 0.11,1.16 ± 0.096,0.968 ± 0.063,1.2 ± 0.26,1.24 ± 0.2,1.01 (active)
CN1C(C(=O)Nc2ccccn2)=C(O)c2ccccc2S1(=O)=O,0.654 ± 0.063,0.901 ± 0.047,1.11 ± 0.097,0.943 ± 0.056,1.25 ± 0.077,1.35 ± 0.11,1.02 (active)
COC(=O)C1=C(C)NC(C)=C(C(=O)O[C@@H]2CCCN(Cc3ccccc3)C2)[C@@H]1c1cccc([N+](=O)[O-])c1.Cl,0.323 ± 0.024,0.587 ± 0.034,1.31 ± 0.036,0.31 ± 0.018,1.05 ± 0.12,1.25 ± 0.18,0.997 (active)
Clc1ccccc1C1Nc2cccc3cccc(c23)N1,1.04 ± 0.092,0.898 ± 0.091,0.867 ± 0.084,0.684 ± 0.06,0.967 ± 0.14,0.792 ± 0.14,0.97 (active)
OC(CNC1CCCCC1)Cn1c2ccc(Cl)cc2c2cc(Cl)ccc21 (configuration not stated),0.137 ± 0.03,0.219 ± 0.037,0.613 ± 0.042,0.11 ± 0.058,0.302 ± 0.018,0.436 ± 0.12,0.0501 (inactive)
O=C(c1ccc2ccccc2n1)N1CCc2ncncc2C1,1.08 ± 0.054,1.04 ± 0.083,0.862 ± 0.044,0.956 ± 0.063,1.09 ± 0.18,1.11 ± 0.27,1.01 (active)
O=S(=O)(Cc1cccc(F)c1)N1C2CCC1CC(Oc1cccnc1)C2 (configuration not stated),1.18 ± 0.07,1.1 ± 0.099,1.04 ± 0.054,0.986 ± 0.04,1.06 ± 0.052,1.04 ± 0.1,1 (active)
CC(N)C12CC3CC(CC(C3)C1)C2.Cl (configuration not stated),0.598 ± 0.14,1.07 ± 0.12,1.04 ± 0.068,0.919 ± 0.033,0.899 ± 0.1,0.966 ± 0.27,0.543 (inactive)
O=C(c1ccc(C(F)(F)F)nc1)N1CC(n2cc(C3CC3)nn2)C1,0.889 ± 0.073,0.931 ± 0.095,1.13 ± 0.082,1.01 ± 0.071,1.06 ± 0.15,1.08 ± 0.29,0.942 (active)
CC(NC(=O)c1nc2ccccc2[nH]1)c1ccc(Br)cc1 (configuration not stated),1.07 ± 0.11,0.938 ± 0.061,0.985 ± 0.047,1 ± 0.14,1 ± 0.073,1.13 ± 0.19,1 (active)
O=C(Nc1cc(C(F)(F)F)cc(C(F)(F)F)c1)c1cc(Br)ccc1Cl,0.966 ± 0.11,1.02 ± 0.066,0.912 ± 0.059,0.693 ± 0.043,1.52 ± 0.2,1.05 ± 0.2,1.01 (active)
O=C(CSC1CCCCC1)Nc1cc(C(F)(F)F)ccc1Cl,0.516 ± 0.045,1.38 ± 0.11,1.39 ± 0.063,1.45 ± 0.14,2.2 ± 0.16,1.47 ± 0.43,1.01 (active)
CCCCNC(=O)Cc1ccc(Br)cc1,0.947 ± 0.15,0.904 ± 0.11,0.913 ± 0.11,0.986 ± 0.052,1.29 ± 0.25,1.4 ± 0.33,0.989 (active)
